High-throughput results (PubChem)
Shown are actives, neighbours in structure and some others; about 5.4% of the full set was active somewhere.
HSF1 inh: HSF1 inhibition. NIH3T3-HGL HSE-luciferase, MG132-induced, luminescence 8 h; hits give low values. activity change, negative = inhibition, % at 7.5 µM (by protocol). hit rate 0.77% among 300,000. AID 2098;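 active = more than half of replicate wells show activity change below -50%, luminescence cut by over half; inconclusive = some wells, but at most half, below -50%; inactive = no replicate well below -50%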;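 note: luciferase reports HSF-1 transcriptional activity via heat shock element; 0% = median of DMSO wells and -100% = zero luminescence signal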
NR0B1 inh: inhibits human nuclear receptor DAX1; hit rate 0.99% among 340,000; inhibition, % at 6.75 µM; HEK293 Gal4-DAX1 luciferase reporter, luminescence; P51843;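 active = inhibition above the mean over all tested compounds plus 3 SD, cut at about 4.2% in these data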;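 note: 0% = DAX1-transfected cells with DMSO and 100% = empty-vector control cells with DMSO; inhibition shows as a rise in luminescence from relieved DAX1 repression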
Target sequence (P51843 207-470 limits assumed): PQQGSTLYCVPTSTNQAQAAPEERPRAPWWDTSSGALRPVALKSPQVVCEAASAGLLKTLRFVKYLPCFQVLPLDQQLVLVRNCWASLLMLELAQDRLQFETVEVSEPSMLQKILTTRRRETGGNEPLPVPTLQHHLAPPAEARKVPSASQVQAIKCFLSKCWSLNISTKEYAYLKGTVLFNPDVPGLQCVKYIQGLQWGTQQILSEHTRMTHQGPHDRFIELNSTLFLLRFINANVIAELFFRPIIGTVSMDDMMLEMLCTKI
HSF1 activator: increases HSF-1 driven luciferase reporter signal. NIH3T3-HGL HSF-1 luciferase reporter, MG132, 8 h; 100% = twice DMSO control signal. AID 504408. hit rate 1.7% among 300,000. activation, % at 9 µM;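 active = mean replicate activation of at least 50% with a set share of replicates each reaching 50%; inconclusive = only one of those two conditions met; inactive = mean below 50% and too few replicates reaching it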;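 note: 0% = median of the neutral control wells and 100% = twice that signal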
GAA850 FXN act: activators of GAA850 frataxin (FXN) promoter; HEK293 lucGAA850 FXN promoter luciferase reporter, 24 h; percent of 10 µM SAHA response; activation, % at 6 µM; hit rate 0.56% among 360,000;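 active = activation above the average of all compounds screened plus 3 SD, cutoff fixed separately per campaign, cut at about 7.5% in these data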;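 note: 0% = DMSO wells and 100% = 10 µM SAHA wells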
AHR activator: activates the human aryl hydrocarbon receptor; AHR-responsive luciferase reporter cells, luminescence; P35869; activation, % at 5 µM; hit rate 2.5% among 320,000; in the data active = activation above about 47%;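 note: 0% = vehicle wells and 100% = reference agonist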
* = called active by the depositor; ? = inconclusive; / = no result shown.

SMILES	HSF1 inh	NR0B1 inh	HSF1 activator	GAA850 FXN act	AHR activator
O=C(NNc1nc2c(F)cccc2s1)c1ccccc1	0	10*	11	0	15
Cc1nc(Cl)c(C(=O)NCc2ccccc2)c(C)c1Cl	-4	0	-9	4	-1
COc1ccc(S(=O)(=O)NCC(c2cccnc2)N2CCN(C)CC2)cc1OC (centres undefined)	-71*	0	-78	2	1
c1ccc2c(c1)Oc1cccc3cccc-2c13	-4	4.3*	/	0	-2
CCN(CC)C(=O)CSc1nc2ncc(Br)cc2[nH]1	-6	0	17	-1	63*
O=C(NCc1ccccn1)C1(C(F)(F)F)C/C(=C\CCO)CCCO1 (centres undefined)	-5	0	-16	2	-7
CC(C)(C)NC(=O)CN(C(=O)CCC(=O)Nc1nccs1)c1ccccc1F	/	2	/	0	/
COc1ccc(-c2nc3ccc(C)cn3c2NCc2ccc3c(c2)OCO3)cc1	14	2	60*	5	69*
Cc1c(Br)c(C(=O)N2CCc3ccccc32)nn1C	4	4.4*	24	2	2
CCOC(=O)N1CCC(NC(=O)Cn2ncc3ccccc32)CC1	-4	0	4	1	0
O=C(Nc1cc(Cl)ccc1Oc1ccccc1)c1ccc(F)cc1	1	0	2	1	4
CCCCCCCN(C(=O)CCl)c1cccc(C)c1	-93*	-1	-93	-4	2
O=C(CN1C(=O)c2ccccc2S1(=O)=O)NCc1c(F)cccc1F	-3	4.9*	0	0	-2
NC1=NC(=O)C(=Cc2ccccc2)S1	-12	0	-12	3	/
C=CCn1c(=N)n(CC(O)COc2ccccc2OC)c2ccccc21 (centres undefined)	-5	-1	-5	-1	62*
O=C1CSC(=Nc2ccccc2Cl)N1	-7	0	2	-1	1
COc1ccccc1CNC(=O)CSc1nnc2ccc(-c3cccnc3)nn12	-8	4.4*	-14	0	11
O=C(C=Cc1cccc(O)c1)c1ccccc1O	/	0	/	3	/
C=C1[C@@H](CCO)N(S(=O)(=O)C(C)(C)C)C[C@@H]1C	/	0	/	-2	/
O=C(NC(=S)Nc1ccc2c(c1)OCCO2)c1ccccc1F	23	2	86*	4	58*
O=C(NCC(=O)N1CCOCC1)c1ccc(Cl)c(Cl)c1	/	1	/	1	6
COc1ccc(C(=O)C[n+]2ccc3ccccc3c2C)cc1	24	8.6*	34	2	59*
CCNc1sc(C(=O)OCC)c(N)c1C#N	-1	2	5	2	3
O=C(Cc1cccs1)N/N=C/C(Br)=C/c1ccccc1	85	0	106*	5	4
CCOC(=O)N1CCC(NC(=O)CN2C(=O)CSc3nc(C)cc(C)c32)CC1	-71*	1	-78	-2	-1
SMILES	HSF1 inh	NR0B1 inh	HSF1 activator	GAA850 FXN act	AHR activator
O=S(=O)(NC1CCCCC1N1CCN(c2ccc(F)cc2)CC1)c1ccccc1 (centres undefined)	1	0	-7	0	3
Nc1c(-c2ccc(Cl)cc2)nnn1-c1ccccc1	38	3	58*	3	-2
CCOCCN1CCN(C2c3ccccc3CSc3ccccc32)CC1 (centres undefined)	-5	2	-9	1	-2
CCN(CC)c1nc(C)nc2c1cnn2CCc1ccccc1	37	2	57*	6	6
COc1ccc2o/c(=N/NC(=O)c3cccs3)c(C(N)=O)cc2c1	5	-1	56*	6	12
O=C(Cc1ccc(Br)cc1)N1CCOCC1	-9	2	-8	0	-1
COc1ccc(NC(=O)CN2CCN(c3c(C)cc(C)cc3C)CC2)cc1	3	1	7	1	0
Cc1cc(NC(=O)C2Oc3ccccc3OC2C)no1 (centres undefined)	0	-1	8	4	16
Cc1ccc(OCCCCn2cnc3ccccc32)cc1	-79*	0	-79	0	7
O=C(Nc1c[nH]c(=O)[nH]c1=O)c1ccccc1Br	0	6.4*	8	1	0
CC(=O)Nc1sc2c(c1C#N)CCCCC2	/	0	/	1	11
CCCn1c(=N)n(CC(=O)c2cccs2)c2ccccc21	-5	-1	5	-1	18
NC(=O)CSc1nnc(Cn2c(=O)sc3ccccc32)n1CCc1ccccc1	0	4.5*	5	1	1
CN(C)/C=N/S(=O)(=O)c1cccn1-c1ncc(C(F)(F)F)cc1Cl	-3	-2	2	3	2
CCOc1ccc(Nc2nc3c(C)cccc3cc2C#N)cc1	-3	0	9	-1	50*
O=C(CSc1nc2ncccc2[nH]1)NCc1ccccc1	-7	4.7*	4	-1	1
Cc1c(Cl)ccc2c(C(O)CBr)cc(-c3ccccc3)nc12 (centres undefined)	/	0	/	3	/
CCCCCOC(=O)c1[nH]c2c(c1C)C(=O)CC(c1ccco1)C2 (centres undefined)	1	-2	-13	-1	140*
COc1ccc(-c2nnc(-c3cc4ccccc4oc3=O)o2)cc1	-1	0	-1	2	0
CN1C[C@@H]2[C@@H]3C(=O)N(C)C(=O)[C@@H]3[C@](C)(C1=O)N2C(=O)c1ccc(C(C)(C)C)cc1	/	0	/	0	/
N#Cc1c(N)n(C2OC(CO)C(O)C2O)c2ncnc(N)c12 (centres undefined)	78*	3	78*	-14	/
CN1CCN(c2ncnc3c2cnn3-c2ccc(Cl)cc2)CC1	?	1	-50	-2	-6
CCOC(=O)C(C)On1c(-c2ccccc2)nc2ccc([N+](=O)[O-])cc21 (centres undefined)	26	4	37	3	11
N#CCCN(C(=O)COC(=O)c1ccc2ccccc2n1)c1ccccc1	/	0	/	0	18
O=C(Nc1ccccc1)Nc1ccc(F)cc1F	3	0	36	3	7
CSCC[C@H](NC(=O)C1CCN(S(=O)(=O)c2ccccc2)CC1)C(=O)NC1CC1	-71*	0	-77	0	-2
CN(C)Cc1c(O)ccc2[nH]cnc12	-5	0	6	2	2
COc1ccccc1NC(=O)c1ccc(NC(=O)CN2CCCCC2)cc1	/	1	/	1	1
NC(c1csc(NC(=O)c2cccc(OC(F)(F)F)c2)n1)c1ccccc1Cl (centres undefined)	/	/	/	-2	/
Cc1ccc(C2=NNC(c3ccc(Cl)cc3)=Nc3ccccc32)o1	1	0	20	4	50*
